Measured values reported in ChEMBL document CHEMBL3433997, “St. Jude Leishmania screening dataset” (2016).

Key:
Format in all cases: functional
[1] = target: Solute carrier family 2, facilitated glucose transporter member 1 (Homo sapiens) (UniProt P11166); assay: ST_JUDE_LEISH: Cytotoxicity at 2uM final concentration against transgenic Leishmania Mexicana promastigotes LmGLUT1 that are glucose transport deficient and complemented with the human glucose transporter GLUT1. Activity is measured by DNA content using SYBR green in vitro
[2] = target: Hexose transporter 1 (Plasmodium falciparum) (UniProt O97467); assay: ST_JUDE_LEISH: Cytotoxicity at 2uM final concentration against transgenic Leishmania Mexicana promastigotes LmPfHT that are glucose transport deficient and complemented with the Plasmodium falciparum hexose transporter. Activity is measured by DNA content using SYBR green in vitro
[3] = target: Glucose transporter (Leishmania mexicana) (UniProt O61059); assay: ST_JUDE_LEISH: Cytotoxicity at 2uM final concentration against transgenic Leishmania Mexicana promastigotes LmGT2 that are glucose transport deficient and complemented with the L. Mexicana glucose transporter 2. Activity is measured by DNA content using SYBR green in vitro

Solute carrier family 2, facilitated glucose transporter member 1 (Homo sapiens), sequence (P11166 whole entry): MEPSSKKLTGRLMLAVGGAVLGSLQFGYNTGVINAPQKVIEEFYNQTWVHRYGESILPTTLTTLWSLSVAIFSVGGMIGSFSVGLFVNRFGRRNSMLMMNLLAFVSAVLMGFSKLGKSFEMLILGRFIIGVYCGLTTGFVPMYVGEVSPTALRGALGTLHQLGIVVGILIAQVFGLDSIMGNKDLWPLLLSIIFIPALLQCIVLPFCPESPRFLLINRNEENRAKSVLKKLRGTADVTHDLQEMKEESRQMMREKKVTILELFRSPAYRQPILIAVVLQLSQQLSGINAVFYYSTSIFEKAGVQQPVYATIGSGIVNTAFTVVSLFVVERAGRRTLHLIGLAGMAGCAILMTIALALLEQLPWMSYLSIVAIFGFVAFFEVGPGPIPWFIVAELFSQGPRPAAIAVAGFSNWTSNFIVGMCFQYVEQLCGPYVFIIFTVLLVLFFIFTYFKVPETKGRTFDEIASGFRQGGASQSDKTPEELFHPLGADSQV

| Structure (SMILES) | inhibition [1] [%] | inhibition [2] [%] | inhibition [3] [%] |
| --- | --- | --- | --- |
| Cc1ccc2sc(N(CCCn3ccnc3)C(=O)c3ccco3)nc2c1C | 0.64 | 2.76 | 2.79 |
| O=C(Nc1ccc2c(c1)OCO2)NC1CCN(c2ccnc(Nc3ccc(F)cc3)n2)C1 (stereo not drawn) | 0.34 | 6.37 | 3.79 |
| O=C(/C=C/c1ccc(Cl)c(Cl)c1)NCCCCCN1CCCN(C(=O)Nc2cccc(Cl)c2)CC1 | 0.54 | 0.75 | 3.37 |
| O=C(Nc1ccc(S(=O)(=O)N2CCCCCC2)cc1)c1cc(-c2ccccc2O)n[nH]1 | 9.89 | 8.12 | 8.68 |
| Cc1ccc2c(=O)cc(CCc3cccc(F)c3F)n(CC(=O)N(Cc3ccc(-c4ccc(C(F)(F)F)cc4)cc3)C3CCN(C(C)C)CC3)c2n1 | -2.51 | -0.71 | -1.8 |
| CC(Cc1ccc(OCC(=O)NCC2CCN(CCc3cccc(Cl)c3)CC2)cc1)NCCc1cccc(Cl)c1 (stereo not drawn) | 3.07 | 4.09 | 1.92 |
| CCN1CCC(N(Cc2ccc(-c3ccc(C(F)(F)F)cc3)cc2)C(=O)Cn2c(CCc3cccc(F)c3F)cc(=O)c3cn(C)nc32)CC1 | -2.3 | 1.08 | 0.21 |
| N#Cc1ccc(-c2ccc(C(=O)NCCCCN3CC=C(c4ccc5c(c4OCC4CC4)CCCC5)CC3)cc2)cc1 | 0.36 | 1.41 | -0.24 |
| Cc1cc(Nc2ncc(C#N)c(Nc3ccccc3C(N)=O)n2)ccc1N1CCN(C)CC1 | 79.2 | 78.8 | 65.4 |
| Cc1cc2ccc(-c3cccc(CN)c3)cc2nc1N | 0.93 | 1.15 | 0.73 |
| Cc1ccc(C2CCN(CCCCNC(=O)c3ccc(NC(=O)c4ccc(Cl)cc4)cc3)CC2)c(OCC(F)(F)F)c1 | 0.04 | 1.32 | 0.66 |
